About 79,000 compounds went through this panel and 15% of them were active in at least one assay; those are over-represented in the sample as a whole. Calls of active or inactive are those of the source. Cut-off read from the data, not from the text of the source: active = growth inhibition above about 70%; inactive = the rest.
Columns and labels:
[1] = NCI Yeast Anticancer Drug Screen. Data for the rad52 strain (AID 147);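 note: 0% = growth of vehicle-treated control cultures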; conditions: S. cerevisiae rad52 mutant growth inhibition, hits give high values
Procedure, shortened: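 Vehicle-treated cultures served as the reference for growth inhibition of compound-exposed yeast bearing a DNA repair mutation.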

[2] = NCI Yeast Anticancer Drug Screen. Data for the wt1 strain (AID 149);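 note: 0% = growth of vehicle-treated wt1 cultures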; conditions: S. cerevisiae wt1 strain (SPY 50644) growth inhibition, hits give high values
Procedure, shortened: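 Readout: yeast growth inhibition, normalised to vehicle controls, in the wt1 strain exposed to test compounds.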

[3] = NCI Yeast Anticancer Drug Screen. Data for the rad50EPP+ strain (AID 151);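 note: 0% = growth of vehicle-treated control cultures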; conditions: S. cerevisiae rad50 mutant strain, hits give high values
Procedure, shortened: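 In this screen, rad50EPP+ yeast were exposed to compounds. Growth inhibition was scored against vehicle-treated controls.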

[4] = NCI Yeast Anticancer Drug Screen. Data for the mgt1 strain (AID 153); conditions: S. cerevisiae mgt1 mutant growth inhibition, hits give high values
Procedure, shortened: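 mgt1 strain exposed; growth vs vehicle control recorded as inhibition.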

[5] = NCI Yeast Anticancer Drug Screen. Data for the rad50 strain (AID 155);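 note: 0% = growth of vehicle-only cultures of the same strain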; conditions: S. cerevisiae rad50 strain growth inhibition, hits give high values
Procedure, shortened: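 Compounds were tested on a yeast strain with an engineered DNA damage repair alteration; the reported value is growth inhibition normalised to vehicle treatment.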

[6] = NCI Yeast Anticancer Drug Screen. Data for the mec2-1 strain (AID 157); conditions: S. cerevisiae mec2-1 strain, hits give high values
Procedure, shortened: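 Vehicle-treated cultures served as reference for growth inhibition of compound-exposed mec2-1 yeast.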

[7] = NCI Yeast Anticancer Drug Screen. Data for the rad14 strain (AID 159);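 note: 0% = growth of vehicle-treated control cultures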; conditions: S. cerevisiae rad14 strain growth inhibition, hits give high values
Procedure, shortened: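 Compound-treated yeast with a defined DNA-repair lesion; growth inhibition normalised to vehicle-treated cultures.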

[8] = NCI Yeast Anticancer Drug Screen. Data for the sgs1 mgt1 strain (AID 161);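 note: 0% = growth of cultures given vehicle only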; conditions: S. cerevisiae sgs1 mgt1 strain, hits give high values
Procedure, shortened: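 Test agents were incubated with a DNA-repair-mutant yeast strain. Growth was then read and compared against vehicle-treated controls.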

[9] = NCI Yeast Anticancer Drug Screen. Data for the cln2 rad14 strain (AID 165);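 note: 0% = growth equal to vehicle treated cultures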; conditions: S. cerevisiae cln2 rad14 strain, hits give high values
Procedure, shortened: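 Each compound was tested on cln2 rad14 yeast. Inhibition of growth was calculated against vehicle-exposed controls.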

[10] = NCI Yeast Anticancer Drug Screen. Data for the bub3 strain (AID 167); conditions: S. cerevisiae bub3 mutant strain, hits give high values
Procedure, shortened: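 Growth of a checkpoint-deficient yeast mutant is measured after compound exposure. Values represent inhibition relative to vehicle.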

[11] = NCI Yeast Anticancer Drug Screen. Data for the wt2 strain (AID 169);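 note: 0% = growth of vehicle-treated yeast cultures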; conditions: S. cerevisiae wt2 strain growth inhibition, hits give high values
Procedure, shortened: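 Inhibition of yeast growth was determined after compound treatment, normalised to controls receiving only vehicle.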

[12] = NCI Yeast Anticancer Drug Screen. Data for the mlh1 strain (AID 171);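 note: 0% = growth of vehicle-treated control cultures of the same strain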; conditions: S. cerevisiae mlh1 strain growth inhibition, hits give high values
Procedure, shortened: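 Vehicle-normalised growth inhibition of a repair- or checkpoint-altered yeast strain following compound treatment.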

[13] = NCI Yeast Anticancer Drug Screen. Data for the sgs1 strain (AID 173);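 note: 0% = growth of vehicle-only control cultures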; conditions: S. cerevisiae sgs1 mutant, hits give high values
Procedure, shortened: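 Screen format: yeast with repair or checkpoint alterations, compound exposure, growth read relative to vehicle.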

[14] = NCI Yeast Anticancer Drug Screen. Data for the mlh1 rad18 strain (AID 175); conditions: S. cerevisiae mlh1 rad18 strain growth inhibition, hits give high values
Procedure, shortened: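 Vehicle-treated cultures served as the reference for growth inhibition in a yeast strain carrying DNA damage repair alterations exposed to each compound.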

[15] = NCI Yeast Anticancer Drug Screen. Data for the rad18 strain (AID 177); conditions: S. cerevisiae rad18 mutant growth inhibition, hits give high values
Procedure, shortened: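 Test articles were incubated with altered yeast defective in DNA damage repair. Results are given as inhibition of growth versus vehicle.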

[16] = NCI Yeast Anticancer Drug Screen. Data for the CLN2oe strain (AID 163);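 note: 0% = growth of vehicle-only control cultures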; conditions: S. cerevisiae CLN2oe strain, hits give high values
Procedure, shortened: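 Inhibition relative to vehicle-treated yeast is reported. Cells: strain with genetic alteration in cell-cycle control, grown with compound.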

[17] = at 5.0 µM (retest, dose inferred, filed as 0.5)
[18] = at 50.0 µM (retest, dose inferred, filed as 5.0)

Measured: growth inhibition

COc1cccc(/C=C2\S/C(=N/Nc3nc(-c4ccc([N+](=O)[O-])cc4)cs3)NC2=O)c1O
inactive: [1]; at 1.2 µM 15% | [1]; at 3.7 µM 21% | [1]; at 11.0 µM 58% | [2]; at 1.2 µM -78% | [2]; at 3.7 µM 7% | [2]; at 11.0 µM 22% | [2]; at 33.0 µM 42% | [2]; at 100.0 µM 57% | [3]; at 1.2 µM 33% | [3]; at 3.7 µM 63% | [4]; at 1.2 µM 9% | [4]; at 3.7 µM 23% | [4]; at 11.0 µM 39% | [4]; at 33.0 µM 59% | [4]; at 100.0 µM 56% | [5]; at 1.2 µM 2% | [5]; at 3.7 µM 11% | [5]; [17] -1% | [5]; at 11.0 µM 43% | [6]; at 1.2 µM 1% | [6]; at 3.7 µM 12% | [6]; [17] -4% | [6]; at 11.0 µM 39% | [6]; [18] 52% | [7]; at 1.2 µM 0% | [7]; at 3.7 µM 3% | [7]; at 11.0 µM 6% | [7]; at 33.0 µM 20% | [7]; at 100.0 µM 43% | [8]; [17] 0% | [9]; [17] 33% | [10]; at 1.2 µM 7% | [10]; at 3.7 µM 33% | [10]; at 11.0 µM 62% | [11]; at 1.2 µM -2% | [11]; at 3.7 µM 23% | [12]; at 1.2 µM -1% | [12]; at 3.7 µM 6% | [12]; at 11.0 µM 30% | [12]; at 33.0 µM 63% | [13]; at 1.2 µM 5% | [13]; at 3.7 µM 19% | [13]; at 11.0 µM 50% | [14]; [17] 10% | [15]; at 1.2 µM 10% | [15]; at 3.7 µM 25%
active: [1]; at 33.0 µM 72% | [1]; at 100.0 µM 80% | [3]; at 11.0 µM 89% | [3]; at 33.0 µM 96% | [3]; at 100.0 µM 94% | [5]; at 33.0 µM 73% | [5]; [18] 84% | [5]; at 50.0 µM 97% | [5]; at 100.0 µM 80% | [6]; at 33.0 µM 79% | [6]; at 50.0 µM 94.2% | [6]; at 100.0 µM 83% | [8]; [18] 76% | [8]; at 50.0 µM 95.7% | [9]; [18] 85% | [9]; at 50.0 µM 76.7% | [10]; [17] 82% | [10]; at 33.0 µM 90% | [10]; [18] 97% | [10]; at 50.0 µM 97% | [10]; at 100.0 µM 94% | [11]; at 11.0 µM 76% | [11]; at 33.0 µM 94% | [11]; at 100.0 µM 92% | [12]; at 100.0 µM 74% | [13]; at 33.0 µM 77% | [13]; at 100.0 µM 76% | [14]; [18] 89% | [14]; at 50.0 µM 95.3% | [15]; at 11.0 µM 72% | [15]; at 33.0 µM 93% | [15]; at 100.0 µM 92%

N#[N+]c1c([O-])c2ccccc2c2ccccc12
inactive: [1]; at 1.2 µM 13% | [1]; at 3.7 µM 23% | [2]; at 1.2 µM 3% | [2]; at 3.7 µM 4% | [2]; at 11.0 µM 15% | [2]; at 33.0 µM 30% | [3]; at 1.2 µM 13% | [3]; at 3.7 µM 32% | [4]; at 1.2 µM 4% | [4]; at 3.7 µM 15% | [4]; at 11.0 µM 23% | [4]; at 33.0 µM 39% | [5]; at 1.2 µM 22% | [5]; at 3.7 µM 46% | [5]; [17] -23% | [5]; [18] 35% | [6]; at 1.2 µM 0% | [6]; at 3.7 µM 0% | [6]; [17] -1% | [6]; at 11.0 µM 7% | [6]; at 33.0 µM 60% | [6]; [18] 36% | [6]; at 50.0 µM 48.6% | [8]; [17] -5% | [8]; [18] 16% | [16]; at 1.2 µM 4% | [16]; at 3.7 µM 8% | [16]; at 11.0 µM 18% | [16]; at 33.0 µM 42% | [9]; [17] -41% | [9]; [18] 2% | [9]; at 50.0 µM 47.5% | [10]; at 1.2 µM 12% | [10]; at 3.7 µM 10% | [10]; [17] -14% | [10]; at 11.0 µM 24% | [10]; at 33.0 µM 54% | [10]; [18] 22% | [10]; at 50.0 µM 44% | [11]; at 1.2 µM 2% | [11]; at 3.7 µM 5% | [11]; at 11.0 µM 12% | [11]; at 33.0 µM 60% | [12]; at 1.2 µM -1% | [12]; at 3.7 µM -1% | [12]; at 11.0 µM 20% | [12]; at 33.0 µM 65% | [13]; at 1.2 µM 0% | [13]; at 3.7 µM 4% | [13]; at 11.0 µM 20% | [14]; [17] -29% | [14]; [18] 50% | [15]; at 1.2 µM 30% | [15]; at 3.7 µM 50%
active: [1]; at 11.0 µM 82% | [1]; at 33.0 µM 97% | [1]; at 100.0 µM 97% | [2]; at 100.0 µM 97% | [3]; at 11.0 µM 84% | [3]; at 33.0 µM 96% | [3]; at 100.0 µM 96% | [4]; at 100.0 µM 97% | [5]; at 11.0 µM 85% | [5]; at 33.0 µM 96% | [5]; at 50.0 µM 92.7% | [5]; at 100.0 µM 96% | [6]; at 100.0 µM 97% | [8]; at 50.0 µM 76.2% | [16]; at 100.0 µM 95% | [10]; at 100.0 µM 95% | [11]; at 100.0 µM 98% | [12]; at 100.0 µM 97% | [13]; at 33.0 µM 82% | [13]; at 100.0 µM 97% | [14]; at 50.0 µM 86% | [15]; at 11.0 µM 93% | [15]; at 33.0 µM 98% | [15]; at 100.0 µM 96%

Reference: PubChem BioAssay (NCI)
